# Laboratory results reported in the supplement of paper PMC3342239.
# Counter-ions that a name gives are not always drawn.
# Test system: Saccharomyces cerevisiae
# Assay: fraction of cells in G1 phase (DNA content, flow cytometry); higher = more cells with unreplicated DNA (G1 delay)
# Conditions: temperature: 30 C, YPD
# In short: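 S. cerevisiae grown in YPD at 30°C was exposed to library drugs. In one setup, overnight sensitized JTY2953 cultures were diluted 1∶200, given a final 20 µg/ml and fixed after 6–7 h, while other runs dosed dividing JTY2953 with fixation 6 h later or BY4741 with fixation 4.33 h later. Cells were ethanol-fixed, stained with SYTOX Green and analysed by flow cytometry at 10,000 events. The G1 fraction is the area of the Dean-Jett-Fox G1 peak divided by the summed G1 and G2/M areas.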
# [1] = BY4741 PDR5+ SNQ2+, drug added to: actively dividing cells, 4.33 h
# [2] = JTY2953 pdr5 snq2 (sensitized), drug added to: actively dividing cells, 6 h
# [3] = JTY2953 pdr5 snq2 (sensitized), drug added to: cultures diluted from stationary phase, 6-7 h
compound,measurement,setting,value
Fc1ccc(C(c2ccc(F)cc2)N2CCN(C/C=C/c3ccccc3)CC2)cc1 [Flunarizine-2HCl] (41.8936 µM),fraction of cells in G1 phase,[1],0.442
same,fraction of cells in G1 phase,[2],0.761
same,fraction of cells in G1 phase,[3],0.605
OC(Cn1cncn1)(Cn1cncn1)c1ccc(F)cc1F [Fluconazole] (65.3004 µM),fraction of cells in G1 phase,[1],0.441
same,fraction of cells in G1 phase,[2],0.711
same,fraction of cells in G1 phase,[3],0.611
CCCCc1oc2ccccc2c1C(=O)c1cc(I)c(OCCN(CC)CC)c(I)c1 [Amiodarone] (30.9922 µM),fraction of cells in G1 phase,[2],0.388
same,fraction of cells in G1 phase,[3],0.868
CCc1nn(CCCN2CCN(c3cccc(Cl)c3)CC2)c(=O)n1CCOc1ccccc1 [Nefazodone] (42.5515 µM),fraction of cells in G1 phase,[1],0.422
same,fraction of cells in G1 phase,[2],0.688
same,fraction of cells in G1 phase,[3],0.721
C=C1/C(=C\C=C2/CCC[C@]3(C)[C@@H]([C@H](C)CCCC(C)C)CC[C@@H]23)C[C@@H](O)C[C@@H]1O [Alfacalcidol] (49.9188 µM),fraction of cells in G1 phase,[1],0.469
same,fraction of cells in G1 phase,[2],0.651
same,fraction of cells in G1 phase,[3],0.606
COC(=O)C1=C(C)NC(C)=C(C(=O)OCCCN2CCC(c3ccccc3)(c3ccccc3)CC2)[C@H]1c1cccc([N+](=O)[O-])c1 [Niguldipine HCl] (30.9502 µM),fraction of cells in G1 phase,[2],0.389
same,fraction of cells in G1 phase,[3],0.684
CC(C(O)c1ccc(O)cc1)N1CCC(Cc2ccccc2)CC1 (stereo not given) [Ifenprodil] (61.4525 µM),fraction of cells in G1 phase,[1],0.41
same,fraction of cells in G1 phase,[2],0.694
same,fraction of cells in G1 phase,[3],0.61
CC(C)COCC(CN(Cc1ccccc1)c1ccccc1)N1CCCC1 (stereo not given) [Bepridil] (48.4262 µM),fraction of cells in G1 phase,[1],0.391
same,fraction of cells in G1 phase,[2],0.637
same,fraction of cells in G1 phase,[3],0.601
CCOC(=O)C1=C(COCCN)NC(C)=C(C(=O)OC)C1c1ccccc1Cl (stereo not given) [Amlodipine] (48.9134 µM),fraction of cells in G1 phase,[1],0.481
same,fraction of cells in G1 phase,[2],0.673
same,fraction of cells in G1 phase,[3],0.768
